In PubChem BioAssay AID2284345 (EPA ToxCast):
Results filed as inconclusive are left out. The source made the active and inactive calls. How the source made its calls: active means hit-call score of the fitted dose curve at least 0.9, where 1 is the maximum; inconclusive means response in the unintended direction; inactive means score below 0.9.

Tested on: zebrafish Glucocorticoid Receptor (GR), gene 553740
Experiment: ATG_zfGR_EcoTox2: Attagene TRANS-FACTORIAL EcoTox-2 HepG2 Assay for zebrafish Glucocorticoid Receptor (GR)
Method: ATG_EcoTox2 is a cell-based, multiplexed assay created by modifying the existing Attagene TRANS-FACTORIAL system to include a panel of nuclear receptors from some or all the following species: human (Homo sapiens), african clawed frog (Xenopus laevis), rainbow trout (Oncorhynchus mykiss), japanese medaka (Oryzias latipes), and zebrafish (Danio rerio). The ECOTOX2-FACTORIAL format uses HepG2, a human liver cell line, with measurements taken at 24 hours after chemical dosing in a 24-well plate. ATG_zfGR_EcoTox2 is one of 29 assay components calculated in the ATG_EcoTox2 assay. It is designed to make measurements of mRNA induction, a form of inducible reporter, as detected with fluorescence intensity signals by Reverse transcription polymerase chain reaction (RT-PCR) and Capillary electrophoresis technology.The assay endpoint ATG_zfGR_EcoTox2 was analyzed in the positive analysis fitting direction relative to DMSO as the negative control and baseline of activity. Using a type of inducible reporter, measures of mRNA for gain-of-signal activity can be used to understand the reporter gene at the transcription factor-level as they relate to the gene for glucocorticoid receptor. Furthermore, this assay endpoint can be referred to as a primary readout, because this assay has produced multiple assay endpoints where this one serves a reporter gene function. To generalize the intended target to other relatable targets, this assay endpoint is annotated to the nuclear receptor intended target family, where the subfamily is steroidal.
Human liver HepG2 cells are transiently transfected with multiple reporter transcription units (MRTUs) in 6-well plates using FuGene 6 reagent (Roche; 3 ml FuGene/1 mg DNA). The MRTU constructs are regulated by a cis-regulating element (promoter). Each RTU expresses a GAL4-UAS that regulates the transcription of a nearby target reporter gene sequence. A major difference between the CIS and TRANS system is that in CIS activities of endogenous TFs are measured, whereas the TRANS assay evaluates changes in activities of exogenous, chimeric NR-Gal4 proteins. […] At the end of 24 hour incubation, total RNA was isolated using TriZol reagent (Invitrogen). The isolated RNA is then reverse-transcribed using oligo(dT) primer and Mo-MLV reverse transcriptase (Invitrogen) with DNAse I (Ambion) treatment for 30 min. The one-tenth of the produced cDNA was amplified by PCR using Taq DNA polymerase (Invitrogen) and two reporter sequence-specific primers. The PCR products were fluorescently labeled by primer extension with 6-arboxyfluorescein (6-FAM) 5'-labeled reporter sequence-specific primer (2 min at 95 C, 20 s at 68 C and 10 min at 72 C) and these products were digested with 5U of HpaI (New England Biolabs) for 2h at 37 C. The fragments were purified using Qiaquick PCR columns (Qiagen), analyzed on an ABI 3130xL genetic analyzer (Applied Biosystems) with peak positions identified by using a set of X-rhodamine (ROX)-labeled MapMarker1000 molecular weight standards (BioVentures). The raw capillary electrophoresis data was processed using Attagraph software (Attagene).

Row | SMILES | outcome | AC50
1 | Cc1ccc(C)c(OCCCC(C)(C)C(=O)O)c1 | inactive | 
2 | CC(C)(Oc1ccc(Cl)cc1)C(=O)O | inactive | 
3 | Cc1c(C)c2c(c(C)c1O)CCC(C)(COc1ccc(CC3SC(=O)NC3=O)cc1)O2 (configuration not stated) | inactive | 
4 | CC(C)OC(=O)C(C)(C)Oc1ccc(C(=O)c2ccc(Cl)cc2)cc1 | inactive | 
5 | C[C@]12C=CC(=O)C=C1CC[C@@H]1[C@@H]2C(=O)C[C@@]2(C)[C@H]1CC[C@]2(O)C(=O)CO | inactive | 
6 | C[C@@H]1C[C@H]2[C@@H]3CCC4=CC(=O)C=C[C@]4(C)[C@@]3(F)[C@@H](O)C[C@]2(C)[C@@]1(O)C(=O)COP(=O)(O)O |  | 4.57 nM (active)
7 | CN(CCOc1ccc(CC2SC(=O)NC2=O)cc1)c1ccccn1 (configuration not stated) | inactive | 
